Assay outcomes from PubChem.
D3 ag – D3 dopamine receptor (human) agonism. P35462. D3R DiscoveRx beta-arrestin cells, luminescence, 90 min. 410,000 tested, 0.58% active. max activation, %; in the data active = max activation above about 30%; also: 0% is about no effect
Target sequence (P35462 whole entry, looked up): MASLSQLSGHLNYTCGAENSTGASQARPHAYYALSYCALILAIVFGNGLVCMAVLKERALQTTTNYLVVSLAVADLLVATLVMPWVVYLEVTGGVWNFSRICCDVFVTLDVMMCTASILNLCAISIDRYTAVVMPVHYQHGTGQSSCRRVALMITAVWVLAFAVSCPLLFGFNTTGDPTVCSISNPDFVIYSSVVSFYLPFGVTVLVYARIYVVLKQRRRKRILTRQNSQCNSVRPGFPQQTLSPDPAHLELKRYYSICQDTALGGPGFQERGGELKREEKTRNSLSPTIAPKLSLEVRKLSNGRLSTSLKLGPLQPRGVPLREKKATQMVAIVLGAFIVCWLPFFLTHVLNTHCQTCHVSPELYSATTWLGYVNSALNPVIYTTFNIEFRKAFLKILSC
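Cells at 1500/well, incubated overnight, then treated with pinned compounds (dopamine as control) for 90 min at 37 degrees C. DiscoveRx reagent added for 30 - 60 minutes at room temperature; luminescence read.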
Glioma ERSR ind – inducers of ER stress response in human glioma cells; AID 602332; U87-MG GRP78 promoter luciferase reporter, 16 h; Potency, µM, without a hit: at the highest dose activation, actives largely listed as activators; 420,000 tested, 0.02% active; also: potency is read from the fitted curve at half-maximal effect; series mostly up to about 76 µM; % of control where 0% means no effect; nearly all actives have a fitted effect of over 35% in size
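Stably transfected U87-MG human glioma cells carrying a GRP78-based luminescent sensor were seeded at 1000 cells/well, pin-dosed with compounds and incubated 16 h. Luciferase reagent was then added, and end-point luminescence was read after 10 min at room temperature.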
DRD3 antagonist – blocks the human D3 dopamine receptor | D3R cells, DiscoveRx beta-arrestin luminescence, antagonist mode; hits give low values | max response, negative = inhibition, % | 360,000 tested, 2.5% active; in the data active = max response below about -50%; inconclusive = no clear call, values can overlap the other calls; also: % is scaled to controls: 0 for no effect and ±100 for the full control effect
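Cells plated overnight at 1500 cells/well, then exposed to library compounds with dopamine controls for 90 minutes at 37 degrees C. DiscoveRx reagent added for 30–60 minutes at room temperature; luminescence read, quantitative HTS format.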
Nrf2 ARE act – Nrf2 pathway activation | AREc32 ARE-luciferase reporter (MCF7-derived line), luminescence, 24 h | Potency, µM (top dose mostly 46.1 µM), for inactives: top-dose activation, most hits filed as activators | 410,000 tested, 0.31% active; also: potency is read from the fitted curve at half-maximal effect; % of control where 0% means no effect; nearly all actives have a fitted effect of over 65% in size
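Luminescent ARE reporter assay in AREc32_Fluc cells: overnight plating at 37 deg C, 24 hr compound incubation, Steady-Glo added, 30 min RT before reading.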
Numbers without * were called inactive; ? = inconclusive; / = not tested or not shown; [ ] = another dose, or the depositor's remark. Shown are actives, neighbours in structure and some others; about 3% of the full set was active somewhere. Unless noted, calls follow the shape of the dose curve; as a rule, active = well fitted curve in the direction sought with a large enough effect; inconclusive = small, poorly fitted or top-dose-only effect, or another doubt; inactive = no such curve, though single readings can be large; an effect the other way counts as inactive or inconclusive.

SMILES	D3 ag	Glioma ERSR ind	DRD3 antagonist	Nrf2 ARE act
O=C(COc1ccc(Cl)cc1Cl)N/N=C/c1ccc[nH]1	-2	1%	-1	9%
Cc1ccc(CCNC(=O)c2cc3sccc3n2Cc2ccc(F)cc2)cc1	-19	-4%	/	-1%
COC(=O)CSc1nnc(-c2cccc(O)c2)o1	-23	-5%	/	-1%
CCc1ccc(NC(=S)N(CCN2CCCCC2)Cc2ccco2)cc1	-36	-4%	-68*	4%
Cc1noc(C)c1C(=O)N1CCC1(C)C(=O)NS(=O)(=O)c1cccc(Cl)c1 (centres undefined)	30*	-3%	-5	0%[9.22 µM]
Cc1cccc(-c2nc(-c3ccncc3)no2)c1	24	-6%	15	13µM*
O=C(Nc1nccs1)[C@@H]1CC=C[C@@H]2CCN(Cc3ccc(Cl)c(Cl)c3)C(=O)[C@@H]21	/	-3%	/	/
CCOc1ccc(NC(=O)C(=O)NCCN2CCN(C(=O)c3ccc(C)cc3)CC2)cc1	-22	-5%	-60*	0%
C=C1C=C(C)n2ncc(C(=O)NCCCCCC)c2N1	/	5%	/	/
COc1ccc(-c2cc3ccccc3n2CC(O)CN2CCCCC2)cc1 (centres undefined)	-22	-1%	-87*	4%
CN(C(=S)Nc1ccccc1F)C1(c2ccccc2Cl)CCCCC1=O (centres undefined)	30*	-3%	7	0%
CN1[C@@H]2CC[C@H]1CC(NC(=O)n1c(=O)[nH]c3ccccc31)C2 (some centres undefined)	-11	/	/	/
CC1=CC(O)=NS(=O)(=O)O1	/	-5%	/	/
CC(=O)NC1=C(NC2CCS(=O)(=O)C2)C(=O)c2ccccc2C1=O (centres undefined)	-15	-5%	-4	-1%
COc1cc(OC)cc(C(=O)NC(=S)NNC(=O)Cc2cccs2)c1	2	-3%	20	1%
CC1CCC(=NNC(=O)c2ccccc2-n2cccc2)CC1 (centres undefined)	-7	1%	5	2%
CCOc1cc(C2C(C(=O)c3ccccc3)=C(C(=O)OC)Nc3nnnn32)ccc1O (centres undefined)	1	1%	-55*	2%
CCOC(=O)[C@H]1[C@H]2COc3ccc(OC)cc3[C@@H]2N2C(=O)CN(CCc3c[nH]c4ccccc34)C(=O)[C@@]12C	58*	3%	-3	3%
CCN(CC)CCNC(=O)C12CC3CC(C)(CC(C)(C3)C1)C2	-26	-3%	-29	-1%
O=C(OCCN1CCN(c2ncc(C(F)(F)F)cc2Cl)CC1)c1ccc(Cl)cc1	-11	-4%	-83*	2%
Cc1cc(C)c(C#N)c(N2CCN(CCOc3ccc(Cl)cc3)CC2)n1	-24	-4%	-78*	3%
O=S(=O)(c1ccc(Cl)cc1)N1CCN(Cc2ccc(O)c3ncccc23)CC1	-8	-6%	-12	0%
CCC(C)NC(=O)c1ccc2nc(-c3ccco3)c(-c3ccco3)nc2c1 (centres undefined)	/	0%	/	/
Cc1cc(CN2CCN(c3ccccc3F)CC2)cs1	0	-1%	/	0%
Cc1nc(N2CCN(Cc3ccccc3)CC2)nc2c1C(=O)CC(c1ccco1)C2 (centres undefined)	-53	-3%	-53*	-1%
SMILES	D3 ag	Glioma ERSR ind	DRD3 antagonist	Nrf2 ARE act
CC1CC1c1ccc(/C=C(\C#N)C(=O)Nc2ccc(Cl)cc2)o1 (centres undefined)	-26	3%	?	6.3µM*
CCCCCCCCCCCCCCCCCCOP(=O)([O-])OC1CC[N+](C)(C)CC1	5	-4%	/	/
Cc1ccc(NC(=S)NC(=O)c2ccc(F)cc2)cc1S(=O)(=O)Nc1cccc(Cl)c1	-19	-1%	-60*	4%
O=C1/C(=C\c2ccccc2)CN(C(=O)CCN2CCCCC2)C/C1=C/c1ccccc1	-8	-12%	-62*	-4%
CSCCC(NC(=O)c1cccc([N+](=O)[O-])c1)c1nc2ccccc2[nH]1 (centres undefined)	-26	-5%	-53*	-1%
O=C(NC(=S)Nc1ccccc1)c1ccc(Br)o1	4	-1%	10	?
COc1ccc(/C=N/n2c(N)nc3ccccc32)cc1OC	5	-1%	-1	7%
Cc1ccc2oc(-c3cc(NC(=O)Cc4ccccc4)ccc3Cl)nc2c1	-5	-2%	/	0%
Fc1ccc(N2CCN(C3CCC(c4ccccc4)CC3)CC2)cc1 (centres undefined)	-13	-4%	-82*	0%
O=C(c1ccc(Cn2cc(Br)cn2)o1)n1cccn1	-2	-5%	-52*	-1%
Cc1ccc(C(=O)COC(=O)COc2ccccc2[N+](=O)[O-])s1	-3	-3%	3	-1%
Cc1ccc(S(=O)(=O)N2CCN(C3CC4CCC3C4)CC2)cc1 (centres undefined)	-23	0%	-61*	0%
COc1ccccc1NS(=O)(=O)c1ccc(O)c(C(=O)OCC(=O)N2c3ccccc3CC2C)c1 (centres undefined)	-20	-6%	-106*	4%
Cc1ccc(/C=C/c2ccc3cccc(O)c3n2)s1	-13	3%	?	23%
COCC(=O)Nc1cc(C(=O)N2CCc3ccccc3C2)c2c(c1)nc(-c1ccncc1)n2C	/	-4%	/	/
CCCCC(=O)Nc1cccc(NC(=O)CC)c1	1	-5%	11	-1%
OC(C#CCN1CCCCCC1)(c1ccccc1)c1cccnc1 (centres undefined)	-29	4%	-64*	0%
Cc1ccc(Cl)cc1NC1=C/C(=N\S(=O)(=O)c2cccs2)c2ccccc2C1=O	-36	-13%	-108*	-3%
Cc1ccsc1C1Cc2c(C(=O)NCc3cccnc3)c(=O)cc(C)n2-c2ccccc2S1 (centres undefined)	/	-3%	/	/
O=C(NCCc1ccccc1)C1Cc2c(-c3ccccc3)ccnc2O1 (centres undefined)	-10	-4%	-67*	2%[9.22 µM]
Cc1cc(=O)n2nc(N3CCCC(C(=O)NCCCN4CCc5ccccc5C4)C3)sc2n1 (centres undefined)	-17	1%	-86*	0%
Cc1ccc(NC(=O)C[n+]2cc(-c3ccccc3)n3c2CCC3)cc1	-17	-4%	-111*	2%
CCN(CC)CCCNC(=O)c1sc2nc(-c3ccc(F)cc3)cn2c1C	-51	1%	-62*	3%
CCNC(=O)CSc1nnc(C2CC2)n1-c1ccccc1	1	-3%	-25	-1%
C/C(=N\NC(=O)c1ccccn1)c1ccc(Cl)cc1	4	-6%	-13	0%
SMILES	D3 ag	Glioma ERSR ind	DRD3 antagonist	Nrf2 ARE act
CC(O)(COc1ccccc1)c1ccc2c(c1)CN(Cc1cccc3cccnc13)CCO2 (centres undefined)	/	-2%	/	/
O=C(CSc1n[nH]c(=O)n1C1CC1)c1ccc(F)cc1	-21	3%	-60*	0%
COc1cc(CCNC(=O)c2ccccc2NC(=O)C2=C(C)OCCS2)cc(OC)c1OC	11	-3%	3	-1%
COc1cccc(O)c1O	/	-11%	/	/
CCN(CC)CCNc1ccc(CO)c2sc3ccccc3c(=O)c12	-48	12%	-63*	0%
O=C(c1ccco1)N1CCN(CCCCOc2ccc(F)cc2)CC1	66*	-2%	2	0%
